Screens deposited in PubChem by National Center for Advancing Translational Sciences (NCATS).
Compounds with a hit are over-represented: about 12% of the library has one in this group of screens.
Sfp inh – inhibitors of Bacillus subtilis Sfp phosphopantetheinyl transferase | Biochemical Sfp PPTase activity, qHTS | hit rate 3.5% among 310,000 | Potency, µM, for the others: largest response in the series, negative = inhibition, usual class: inhibitors | AID 1490;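 note: the enzyme is Sfp with the accession as filed and its product quenches rhodamine fluorescence; 0% = enzyme reaction without inhibitor and -100% = no enzyme wells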
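Compounds were incubated with enzyme (final 15 nM) for 15 min at room temperature before substrate addition started the reaction. Fluorescence at 525 nm excitation, 598 nm emission was recorded immediately and after 30 minutes.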
L3MBTL1 block – blocks human L3MBTL1; Q9Y468; AlphaScreen L3MBTL1–H3K9me1 peptide binding; Potency, µM (titrated, usually from 57.1 µM), for inactives: at the top dose activity, negative = inhibition, most hits filed as inhibitors; hit rate 0.66% among 230,000; note: % is set by controls: 0 for no effect and ±100 for the full control effect; nearly all actives have a fitted effect of over 60% in size
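Read-out is AlphaScreen signal from streptavidin donor and nickel chelate acceptor beads (10 ug/mL final each) bridging L3MBTL1 (50 nM) and biotinylated K9-monomethylated H3(1-15) peptide (75 nM), after 30 min compound exposure at room temperature.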
HP1b binding inh – blocks HP1-beta chromodomain binding to methylated histone tails | P83916 | AlphaScreen HP1-beta / biotin-H3K9me3 peptide binding | Potency, µM (doses to about 114 µM), for the others: at the highest dose activity change, negative = inhibition, hits mostly inhibitors | hit rate 0.56% among 390,000 | AID 540317; note: nearly all actives have a fitted effect of over 70% in size
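HP1-beta protein (50 nM final) preincubated 30 min at room temperature with biotinylated H3(1-18)K9me3 peptide (50 nM) in PBS pH 7.4, 0.01% Tween-20, then compound added for 30 min. AlphaScreen streptavidin donor/nickel chelate acceptor beads (10 ug/mL final), 30 min dark, luminescence read.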
G9a inh – inhibitors of human histone lysine methyltransferase G9a. G9a H3K9 monomethylation, AlphaScreen, 2 h. AID 504332. hit rate 8.8% among 350,000. Potency, µM (top dose mostly 102 µM), without a hit: top-dose activity, negative = inhibition, usual class: inhibitors; note: % is set by controls: 0 for no effect and ±100 for the full control effect; nearly all actives have a fitted effect of over 75% in size
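Step 1: enzyme (final 20 nM) with compound, 15 min RT. Step 2: substrate peptide 500 nM and SAM 20 uM, 2 h RT. Step 3: anti-H3K9me1 antibody and AlphaScreen beads, 10 min, then plate read.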
JMJD2A Tudor – inhibitors of human JMJD2A Tudor domain. O75164. AlphaScreen JMJD2A-Tudor / H3K4me3 peptide binding. Potency, µM (top dose mostly 114 µM), for the others: top-dose activity change, negative = inhibition, usual class: inhibitors. hit rate 4.4% among 390,000; note: % is set by controls: 0 for no effect and ±100 for the full control effect; nearly all actives have a fitted effect of over 50% in size
BAZ2B inh – BAZ2B (human) inhibition. AlphaScreen BAZ2B-H3K14Ac peptide displacement. Potency, µM (series often up to 114 µM), for inactives: top-dose activity change, negative = inhibition, hits mostly inhibitors. hit rate 4.4% among 360,000; note: % is set by controls: 0 for no effect and ±100 for the full control effect; nearly all actives have a fitted effect of over 60% in size
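Complex of BAZ2B and biotin-H3K14Ac (50 nM apiece) forms over 30 min at RT, then faces library compounds up to 110 uM for another 30 min; AlphaScreen beads added, 20 min dark incubation, luminescence read.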
An asterisk follows results filed as active; ? = inconclusive; / = no result shown; [ ] = remark or other dose. Calls come from the whole dose curve; as a rule, active = well fitted curve in the direction sought with a large enough effect; inconclusive = small, poorly fitted or top-dose-only effect, or another doubt; inactive = no such curve, though single readings can be large; an effect the other way counts as inactive or inconclusive. Potency is the fitted concentration of half-maximal effect.

SMILES	Sfp inh	L3MBTL1 block	HP1b binding inh	G9a inh	JMJD2A Tudor	BAZ2B inh
c1cnc(N2CCN(c3ncc4c(n3)CCNC4)CC2)nc1	/	/	54%	?	?	?
O=C(Nc1nc2c(F)cc(F)cc2s1)C1CCN(C(=O)c2ccc(F)cc2)CC1	/	8%	2%	45µM*	-15%	8%
CCC1CCCCN1C(=O)CNCC1CCCO1 (configuration not stated)	1%	5%	-24%	18µM*	-7%[11.4 µM]	-39%
CS(=O)(=O)Cc1ccc(C(=O)NCC2(N3CCCCC3)CCCCC2)cc1	19%	/	27%	12%	0%	4%
COc1cc(-c2nc3ccccn3c2/N=C/c2ccc(F)cc2)ccc1O	50µM*	/	?	35µM*	?	?
Cc1ccccc1NC(=O)c1c(C)[nH]c(=S)c(C#N)c1-c1ccc(Cl)cc1	-10%	-2%	18%	?	-6%	-4%
O=C(/C=C/Nc1ccccc1F)c1cccs1	9%	0%	28%	32µM*	-8%	1%
Cc1cccc(NC(=O)CSc2nc(=O)n3ccccc3n2)c1C	/	1%	4%	9%	-11%	9%
O=C(O)CSc1nnc(NC(=O)c2ccc3c(c2)OCO3)s1	15%	30%	35%	-25%	-10%	-38%
CC(=O)Oc1cc(C)c(OC(C)=O)c2ccccc12	15%	/	/	24%[59 µM]	/	/
O=C(Nc1cccc(Cl)c1N1CCCC1)c1ccc(Br)o1	0%	/	4%	?	2%	?
Cc1cnc(CNc2nc(-c3ccccc3Cl)nc3ccccc23)cn1	6%	/	/	18%[0.501 µM]	/	/
CCCNC(=O)OC[C@@H]1O[C@H](CCO/N=C(\C)CCN2CCCCc3nc(C)c(C)cc32)C=C[C@@H]1Oc1ccc(OC)cc1	13%	/	/	/	/	/
CC(=O)Nc1ccc(NC(=O)C2CC(=O)N(Cc3ccco3)C2)cc1 (configuration not stated)	/	5%	44%	16µM*	-9%	1%
Cn1c(=O)c2c(-c3ccc(Cl)cc3)n(Cc3ccc(Cl)cc3)cc2n(C)c1=O	/	/	6%	-37%[59 µM]	-13%	-32%
CCn1c(=O)n(CC)c2cc(N3CCCC3)c(NC(=O)c3c(F)cccc3F)cc21	-2%	/	20%	?	7%	?
Oc1ccc(/C=N/N=C/c2ccc(O)c(O)c2)cc1O	-16%	8.9µM*	-27%	35µM*	7.9µM*	10µM*
CN(C)CCCOC(=O)c1ccc(Br)cc1	3%	1%	43%	45µM*	8%	10%
OCC1OC(C#Cc2ccccc2)C=CC1OCc1ccccc1 (configuration not stated)	-1%	/	/	/	/	/
CNC(=O)c1c(NC(=O)CCS(=O)(=O)c2ccc(Cl)cc2)sc2c1CCN(C(=O)OC)C2	/	0%	12%	50µM*	-19%	-5%
COc1ccc(NS(=O)(=O)c2ccc(OC)c(N(C)S(=O)(=O)c3ccc(Cl)cc3)c2)cc1	4%	-8%	-17%	50µM*	-26%	-38%
O=C1/C(=C/c2cccc(Br)c2)SC(=S)N1CCC(=O)N(CCO)c1ccccc1	1%	-16%	-24%	/	32µM*	?
Cc1cc(/C=C2\NC(=S)N(C)C2=O)ccc1N1CCCC1	0%	-17%	22%	3%	89µM*	40µM*
CNS(=O)(=O)c1cn(CC(=O)Nc2ccc(C(C)=O)cc2)cc1S(=O)(=O)NC	/	/	31%	-1%[59 µM]	1%	-13%
CN1c2ccccc2N(C)C1(C)c1ccccc1	?	?	?	?	8.9µM*	46%
O=C(O)C12CC3CC(C1)CC(n1ncc(NCc4ccco4)c(Cl)c1=O)(C3)C2	35µM*	-7%	14%	79µM*	-5%	-2%
Cc1cc(C)n(/N=C/c2ccccc2O)c(=O)c1	5%	0%	7%	16µM*	?	50µM*
